Reference: ChEMBL document CHEMBL1157539, “Thousands of chemical starting points for antimalarial lead identification” (Nature, 2010)

Legend:
Type in all cases: functional
Plasmodium falciparum [1] = experiment: GSK_TCMDC: Inhibition of Plasmodium falciparum 3D7 in whole red blood cells, using parasite LDH activity as an index of growth. Test compounds present at 2uM
Plasmodium falciparum [2] = experiment: GSK_TCMDC: Inhibition of Plasmodium falciparum Dd2 in whole red blood cells, using parasite LDH activity as an index of growth. Test compounds present at 2uM
HepG2 = experiment: GSK_TCMDC: Percent inhibition of human HepG2 cell line. Test compounds present at 10uM.

SMILES	Inhibition (Plasmodium falciparum [1]) [%]	Inhibition (Plasmodium falciparum [2]) [%]	Inhibition (HepG2) [%]
CC(C)C1C(O)=C(c2ccc3ccccc3c2)C(=O)N1Cc1cccc(F)c1 (stereo not drawn)	97	82	3
C=C1N(C)c2cc([N+](=O)[O-])c(N)cc2C1(C)C	98	83	22
O=S(=O)(c1c(Cl)cc(Cl)cc1Cl)N1CCCCC(c2ccc(C(F)(F)F)cc2)=N1	98	99	6
COc1cc(NC(=O)c2sc(-c3ccc(Cl)cc3)cc2NC(=O)c2ccncc2)ccc1OCCN1CCCC1	100	100	100
Cc1sc2ccc(Cl)cc2c1S(=O)(=O)Nc1ccc2nccc(N3CC(C)NC(C)C3)c2c1.Cl (stereo not drawn)	100	100	17
Cc1[nH]c(C)c(-c2ccc(-c3ccc(Cl)cc3)nc2)c(=O)c1Cl	95	96	8
Cc1ccc(CNC(=O)[C@H](Cc2ccccc2)Nc2cc(C)nc(Nc3ccccc3)n2)cc1.O=C(O)C(F)(F)F	100	91	16
O=C(Nc1cc(Cl)c(Cl)cc1NC(=O)c1cccc(-c2ccccc2)c1O)c1cccc(-c2ccccc2)c1O	100	100	79
Br.CCSc1ccccc1CON1C(=N)N=C(N)NC1(C)C	96	10	62
Nc1ncnc2cc(-c3cccc(S(N)(=O)=O)c3)sc12	98	99	13
O=C(Nc1ccccc1Br)c1cn(-c2ccccc2)nc1-c1cccc([N+](=O)[O-])c1	92	36	7
